From PubChem BioAssay AID651903 (Broad Institute, 2012)
In all, about 22,000 compounds went through this assay and about 1,100 (5%) were called active. This excerpt belongs to a sample that is enriched for actives. A number with no mark means an inactive call. No stated cut-off is given here; in the data, active means activity score above about 55%; inconclusive means no clear call, values can overlap the other calls; inactive means below that.

Test: inhibitors of intracellular Trypanosoma cruzi, primary screen, cell-based, plate reader, single point, set 2 (AID 651903);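 further: parasites and compound incubated about four days before reading; 0% = median of neutral control wells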
Conditions: intracellular Trypanosoma cruzi in host cells, at 5.01 µM, hits give high values

Row | SMILES | activity score (inhibition)
1 | C[C@@H]1CN([C@H](C)CO)C(=O)Cc2cc(NC(=O)CCCN(C)C)ccc2O[C@@H]1CN(C)Cc1ccc(Oc2ccccc2)cc1 | -28.8%
2 | C[C@@H]1CN([C@@H](C)CO)C(=O)c2cccc(NC(=O)c3ccc(-c4nccs4)cc3)c2O[C@H]1CN(C)Cc1ccc(Cl)c(Cl)c1 | 85.3% (active)
3 | C[C@H](CO)N1C[C@H](C)[C@H](CN(C)S(=O)(=O)c2ccccc2)Oc2c(NC(=O)CCCCCC(=O)Nc3ccccc3N)cccc2C1=O | 58.6% (active)
4 | C[C@H]1CN([C@@H](C)CO)C(=O)c2cc(NC(=O)c3ccncc3)ccc2O[C@H]1CN(C)Cc1ccc(C(=O)Nc2ccccc2N)cc1 | 37.7%
5 | C[C@H](CO)N1C[C@H](C)[C@H](CN(C)S(C)(=O)=O)Oc2c(NC(=O)Nc3cccc4ccccc34)cccc2C1=O | -17.4%
6 | COc1ccc(-c2cnc3c(c2)C(=O)N([C@H](C)CO)C[C@H](C)[C@H](CN(C)S(=O)(=O)c2ccccc2)O3)cc1 | 26.3%
7 | C[C@H]1CN([C@@H](C)CO)C(=O)Cc2cc(NC(=O)CCCN(C)C)ccc2O[C@@H]1CN(C)Cc1ccc(-c2ccccc2)cc1 | -19.2%
8 | C[C@@H]1CN([C@@H](C)CO)C(=O)Cc2cc(NC(=O)Nc3cccc4ccccc34)ccc2O[C@@H]1CN(C)CC1CCCCC1 | 59.9% (active)
9 | Cc1ccc(S(=O)(=O)N(C)C[C@H]2Oc3c(NS(=O)(=O)c4cn(C)cn4)cccc3C(=O)N([C@@H](C)CO)C[C@H]2C)cc1 | -10.8%
10 | C[C@H](CO)N1C[C@H](C)[C@H](CN(C)Cc2ccc(Oc3ccccc3)cc2)Oc2c(NC(=O)CCCCCC(=O)Nc3ccccc3N)cccc2C1=O | 65.5% (active)
11 | C[C@@H]1CN([C@H](C)CO)C(=O)Cc2cc(NC(=O)Nc3ccc4c(c3)OCO4)ccc2O[C@@H]1CN(C)Cc1ccc(C(=O)Nc2ccccc2N)cc1 | 63.9% (active)
12 | COc1ccc(CN(C)C[C@H]2Oc3c(NC(=O)NC4CCCCC4)cccc3C(=O)N([C@@H](C)CO)C[C@@H]2C)cc1 | -5.36%
13 | C[C@H](CO)N1C[C@H](C)[C@@H](CN(C)Cc2ccc(C(F)(F)F)cc2)Oc2ccc(NC(=O)CCC(F)(F)F)cc2C1=O | 7.64%
14 | Cc1ccc(S(=O)(=O)Nc2ccc3c(c2)C(=O)N([C@@H](C)CO)C[C@@H](C)[C@H](CN(C)Cc2ccc(C(F)(F)F)cc2)O3)cc1 | 52.7%
15 | C[C@H](CO)N1C[C@H](C)[C@H](CN(C)C(=O)Nc2ccc3c(c2)OCO3)Oc2ncc(C#Cc3cccc(F)c3)cc2C1=O | 25.3%
16 | C[C@H]1CN([C@@H](C)CO)C(=O)Cc2cc(NC(=O)Cc3cn(C)c4ccccc34)ccc2O[C@H]1CN(C)Cc1ccccc1 | 11.1%

Row | SMILES | activity score (inhibition)
17 | COc1ccc(S(=O)(=O)N(C)C[C@@H]2Oc3ccc(NC(=O)C4CC4)cc3CC(=O)N([C@@H](C)CO)C[C@@H]2C)cc1 | -7.17%
18 | C[C@@H]1CN([C@@H](C)CO)C(=O)c2cc(NC(=O)Nc3ccccc3)ccc2O[C@H]1CN(C)C(=O)Nc1ccc(F)cc1 | -1.8%
19 | C[C@@H]1CN([C@@H](C)CO)C(=O)c2cc(NC(=O)c3ccncc3)ccc2O[C@@H]1CN(C)S(C)(=O)=O | -8.16%
20 | C[C@H](CO)N1C[C@H](C)[C@H](CN(C)C(=O)Nc2ccc(C(F)(F)F)cc2)Oc2ccc(NC(=O)C3CC3)cc2C1=O | -9.99%
21 | C[C@@H]1CN([C@H](C)CO)C(=O)Cc2cc(NC(=O)Nc3ccc4c(c3)OCO4)ccc2O[C@H]1CN(C)Cc1ccc(C(=O)O)cc1 | -10.7%
22 | C[C@H]1CN([C@@H](C)CO)C(=O)Cc2cc(NC(=O)Nc3ccccc3)ccc2O[C@H]1CN(C)Cc1ccncc1 | 6.16%
23 | C[C@H](CO)N1C[C@H](C)[C@H](CN(C)S(C)(=O)=O)Oc2c(NC(=O)c3ccc(-c4nccs4)cc3)cccc2C1=O | 9.35%
24 | Cc1noc(C)c1NC(=O)Nc1ccc2c(c1)C(=O)N([C@H](C)CO)C[C@H](C)[C@H](CN(C)S(=O)(=O)c1cccs1)O2 | 2.68%
25 | Cc1noc(C)c1NC(=O)N(C)C[C@@H]1Oc2ccc(NC(=O)Nc3ccc(C(F)(F)F)cc3)cc2C(=O)N([C@H](C)CO)C[C@@H]1C | 0.983%
26 | C[C@H]1CN([C@@H](C)CO)C(=O)Cc2cc(NS(=O)(=O)c3cccs3)ccc2O[C@@H]1CN(C)Cc1ccc(Oc2ccccc2)cc1 | 42.4%
27 | C[C@@H]1CN([C@@H](C)CO)C(=O)CCCn2cc(nn2)CO[C@@H]1CN(C)Cc1cccc(O)c1 | -17.1%
28 | C[C@@H]1CCCCO[C@@H](CN(C)Cc2ccc(C(F)(F)F)cc2)[C@@H](C)CN([C@H](C)CO)C(=O)c2cc(NC(=O)Nc3ccccc3)ccc2O1 | 67.7% (active)
29 | COc1ccc(S(=O)(=O)Nc2ccc3c(c2)CC(=O)N([C@@H](C)CO)C[C@@H](C)[C@@H](CN(C)Cc2ccc(C(=O)Nc4ccccc4N)cc2)O3)cc1 | 54%
30 | C[C@@H]1CN([C@H](C)CO)C(=O)c2cccc(NC(=O)c3nc4ccccc4s3)c2O[C@@H]1CN(C)Cc1ccc(Oc2ccccc2)cc1 | 24.2%
31 | C[C@H]1CN([C@@H](C)CO)C(=O)Cc2cc(NS(=O)(=O)c3ccc(Cl)cc3)ccc2O[C@H]1CN(C)S(C)(=O)=O | -19.4%
